Results from PubChem BioAssay (EPA / NIEHS).
Records with an inconclusive call do not appear. The source made the active and inactive calls. Rule for the calls, unless noted: active = hit-call score of the fitted dose curve at least 0.9, where 1 is the maximum; inconclusive = response in the unintended direction; inactive = score below 0.9.

Molecular target: THRB (gene 7068) (UniProt P10828)
Assay: TOX21_TRB_BLA_Antagonist_Followup_ratio: Tox21 Thyroid Hormone Receptor beta Antagonism Beta-lactamase (BLA) Follow-Up Assay, Ratio (AID 2283958)
Excerpt: The GeneBLAzer TRb-UAS-bla HEK293T assay kit for human TRb (ThermoFisherScientific Catalog No. K1684) was used as a secondary assay for specificity (TRb-bla).This assay contained the ligand-binding domain (LBD) of the human TRb fused to the DNA-binding domain of GAL4 stably integrated in the GeneBLAzer UAS-bla HEK293Tcell line. The reporter gene, b-lactamase, is under the transcriptional control of a UAS that binds the GAL4 DNA-binding domain. A cell viability assay was run in parallel for these cells as well using the CellTiter-Glo viability assay kit.TOX21_TRB_BLA_Antagonist_Followup_ratio is an assay readout measuring reporter gene via receptor activity and designed using inducible reporter (beta lactamase induction) detected with GAL4 b-lactamase reporter gene. The signal is derived from the ratio of cleaved (ch2) to uncleaved (ch1) reporter gene substrate used as the measure of target activity.Data from the assay component TOX21_TRB_BLA_Antagonist_Followup_ratio was analyzed into 1 assay endpoint. This assay endpoint, TOX21_TRB_BLA_Antagonist_Followup_ratio, was analyzed in the positive analysis fitting direction relative to DMSO as the negative control and baseline of activity. […] Furthermore, this assay endpoint can be referred to as a primary readout, because this assay has produced multiple assay endpoints and this ratio serves a reporter gene function to understand target activity. […]
Cell Media Required: Growth (90% DMEM/F-12, 10% Fetal Bovine Calf Serum, 100U/ml Penicillin, 100 ug/ml Streptomycin), Assay (10ng/mL sodium selenite, 10 ug/mL humanapo-transferrin, 10 uM ethanolamine, 10 ug/mL insulin, 500 ug/mL bovine serum albumin (BSA))Assay Protocol: TRb-bla cells were dispensed at 3,000 cells/well in 5 uL of the assay medium containing phenol red-free DMEM with 2% charcoal-stripped FBS in 1,536-well black-wall/clear-bottom plates using an FRD. […] After 2-h incubation at room temperature, the fluorescence intensity was measured using an Envision plate reader. Data were expressed as the ratio of 460:530nm. […]

Sequence of THRB (gene 7068) (P10828 whole entry, looked up): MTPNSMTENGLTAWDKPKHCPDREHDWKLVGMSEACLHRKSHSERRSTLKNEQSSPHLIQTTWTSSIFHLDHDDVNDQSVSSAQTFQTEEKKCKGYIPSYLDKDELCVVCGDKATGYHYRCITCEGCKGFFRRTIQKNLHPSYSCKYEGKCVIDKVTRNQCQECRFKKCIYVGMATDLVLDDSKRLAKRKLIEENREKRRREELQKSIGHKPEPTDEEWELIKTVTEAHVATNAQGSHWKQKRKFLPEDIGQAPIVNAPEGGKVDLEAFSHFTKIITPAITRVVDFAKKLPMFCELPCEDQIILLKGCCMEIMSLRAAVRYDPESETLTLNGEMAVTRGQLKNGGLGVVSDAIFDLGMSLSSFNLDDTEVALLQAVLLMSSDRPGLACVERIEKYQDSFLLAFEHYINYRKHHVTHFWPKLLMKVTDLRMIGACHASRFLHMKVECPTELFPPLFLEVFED

| SMILES | outcome | AC50 |
| --- | --- | --- |
| CSC1=N[C@@](C)(c2ccccc2)C(=O)N1Nc1ccccc1 | inactive | – |
| CON=C(C(=O)OC)c1ccccc1CON=C(C)c1cccc(C(F)(F)F)c1 | inactive | – |
| C=C(C)[C@H]1Cc2c(ccc3c2O[C@@H]2COc4cc(OC)c(OC)cc4[C@@H]2C3=O)O1 | – | 1.52 µM (active) |

Tested on: not listed separately
Assay: TOX21_TRB_BLA_Antagonist_Followup_viability: Viability Assessment in the Tox21 Thyroid Hormone Receptor beta Antagonism Beta-lactamase (BLA) Follow-Up Assay (AID 2283961)
Procedure, shortened: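 ATP-based CellTiter-Glo luminescence (30 min, room temperature) run in the same wells as the TRβ-bla readout. Cells: GeneBLAzer HEK293T expressing GAL4-TRβ LBD, exposed 18 h at 37C to compounds at 11 concentrations in triplicate, stripped-serum medium.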

| SMILES | outcome | AC50 |
| --- | --- | --- |
| CSC1=N[C@@](C)(c2ccccc2)C(=O)N1Nc1ccccc1 | inactive | – |
| CON=C(C(=O)OC)c1ccccc1CON=C(C)c1cccc(C(F)(F)F)c1 | inactive | – |
| C=C(C)[C@H]1Cc2c(ccc3c2O[C@@H]2COc4cc(OC)c(OC)cc4[C@@H]2C3=O)O1 | – | 6.16 µM (active) |

Molecular target: THRB (gene 7068) (UniProt P10828)
Assay: TOX21_TRB_COA_Antagonist_Followup_ratio: Tox21 Thyroid Hormone Receptor beta Antagonism through Coactivator Recruitment Follow-Up Assay, Ratio (AID 2283967)
Procedure, shortened: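 Coactivator recruitment to the GST-tagged TRb ligand-binding domain (5.0 nM) was read as the 520/495 nm TR-FRET ratio, using 200 nM fluorescein SRC-2 peptide and 2 nM terbium anti-GST. Scaled between DMSO and T3 wells; loss of signal fitted.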

| SMILES | outcome |
| --- | --- |
| CSC1=N[C@@](C)(c2ccccc2)C(=O)N1Nc1ccccc1 | inactive |
| CON=C(C(=O)OC)c1ccccc1CON=C(C)c1cccc(C(F)(F)F)c1 | inactive |
| C=C(C)[C@H]1Cc2c(ccc3c2O[C@@H]2COc4cc(OC)c(OC)cc4[C@@H]2C3=O)O1 | inactive |

Molecular target: Retinoic acid receptor RXR-alpha (Homo sapiens) (UniProt P19793)
Sequence (P19793 whole entry, looked up): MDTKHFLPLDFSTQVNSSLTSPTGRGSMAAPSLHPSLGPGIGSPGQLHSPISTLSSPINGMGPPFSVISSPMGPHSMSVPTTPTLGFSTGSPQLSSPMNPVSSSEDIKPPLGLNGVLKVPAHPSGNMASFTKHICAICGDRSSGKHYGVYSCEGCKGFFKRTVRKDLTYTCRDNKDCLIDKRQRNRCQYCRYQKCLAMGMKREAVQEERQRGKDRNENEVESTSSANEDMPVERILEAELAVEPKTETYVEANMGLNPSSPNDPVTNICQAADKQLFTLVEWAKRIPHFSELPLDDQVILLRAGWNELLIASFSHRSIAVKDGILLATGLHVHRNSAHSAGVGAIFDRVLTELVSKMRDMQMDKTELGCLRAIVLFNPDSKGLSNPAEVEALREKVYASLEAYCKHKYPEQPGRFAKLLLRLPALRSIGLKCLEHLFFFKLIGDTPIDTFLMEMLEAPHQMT
Assay: TOX21_TR_RXR_BLA_Antagonist_Followup_ratio: Tox21 Thyroid Hormone Receptor beta Retinoid X Receptor alpha (RXRa) Antagonism Beta-lactamase (BLA) Follow-Up Assay, Ratio (AID 2283972)
Procedure, shortened: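 After 5 h attachment at 37C, HEK293T RXRa-bla cells (2,500/well, 2% charcoal-stripped FBS, no phenol red) received compounds at 11 concentrations in triplicate for 16 h. Beta-lactamase read as 460:530 nm ratio after 2 h RT substrate loading.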

| SMILES | outcome |
| --- | --- |
| CSC1=N[C@@](C)(c2ccccc2)C(=O)N1Nc1ccccc1 | inactive |
| CON=C(C(=O)OC)c1ccccc1CON=C(C)c1cccc(C(F)(F)F)c1 | inactive |
| C=C(C)[C@H]1Cc2c(ccc3c2O[C@@H]2COc4cc(OC)c(OC)cc4[C@@H]2C3=O)O1 | inactive |

Tested on: not listed separately
Assay: CCTE_Harrill_HTTr_Viability_DMEM_6hr: (Pilot) CCTE's 6-hour Cell Viability Assessment for the High-Throughput Transcriptomics (HTTr) Platform, in MCF-7 cells cultured in DMEM + 10% fetal bovine serum, Harrill Lab (AID 2283973; active = hit-call score of the fitted dose curve at least 0.9, where 1 is the maximum; inactive = score below 0.9)
Excerpt: This is a cell-based assay that evaluates cell viability using high content imaging to evaluate membrane integrity using propidium iodide dye exclusion in a 384 well format.One of seven assay components measured from the CCTE_Harrill_HTTr_Viability assay. This was part of a pilot experiment. This is a cell-based assay that evaluates cell viability in MCF-7 cells cultured in DMEM + 10% fetal bovine serum. High content imaging is used to evaluate membrane integrity using propidium iodide dye exclusion. Measurements are taken at 6 hours after chemical dosing in 384-well format.The assay component endpoint CCTE_Harrill_HTTr_Viability_DMEM_6hr was analyzed with bidirectional fitting relation to DMSO as the negative control and baseline of activity. Using a type of viability reporter to understand changes in cytotoxicity, gain-of-signal activity can be used to evaluate membrane integrity using propidium iodide dye exclusion. To generalize the intended target to other relatable targets, this assay endpoint is annotated to cell cycle, where the subfamily is cytotoxicity.
Chemicals were tested in MCF7 cells in an eight point dilution series with a six hour exposure duration.

| SMILES | outcome |
| --- | --- |
| CON=C(C(=O)OC)c1ccccc1CON=C(C)c1cccc(C(F)(F)F)c1 | inactive |
| CCNc1nc(Cl)nc(NC(C)(C)C#N)n1 | inactive |
| C=C(C)[C@H]1Cc2c(ccc3c2O[C@@H]2COc4cc(OC)c(OC)cc4[C@@H]2C3=O)O1 | inactive |
| CC(C1CC1)C(O)(Cn1cncn1)c1ccc(Cl)cc1 (centres undefined) | inactive |

Tested on: not listed separately
Assay: CCTE_Harrill_HTTr_Viability_DMEM_12hr: (Pilot) CCTE's 12-hour Cell Viability Assessment for the High-Throughput Transcriptomics (HTTr) Platform, in MCF-7 cells cultured in DMEM + 10% fetal bovine serum, Harrill Lab (AID 2283974; active = hit-call score of the fitted dose curve at least 0.9, where 1 is the maximum; inactive = score below 0.9)
Procedure, shortened: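 Propidium iodide dye exclusion imaged by high-content microscopy after 12 h chemical exposure (eight concentrations) of MCF-7 cells grown in DMEM plus 10% FBS; values fitted in both directions relative to DMSO.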

| SMILES | outcome |
| --- | --- |
| CON=C(C(=O)OC)c1ccccc1CON=C(C)c1cccc(C(F)(F)F)c1 | inactive |
| CCNc1nc(Cl)nc(NC(C)(C)C#N)n1 | inactive |
| C=C(C)[C@H]1Cc2c(ccc3c2O[C@@H]2COc4cc(OC)c(OC)cc4[C@@H]2C3=O)O1 | inactive |
| CC(C1CC1)C(O)(Cn1cncn1)c1ccc(Cl)cc1 (centres undefined) | inactive |

Tested on: not listed separately
Assay: CCTE_Harrill_HTTr_Viability_DMEM_24hr: (Pilot) CCTE's 24-hour Cell Viability Assessment for the High-Throughput Transcriptomics (HTTr) Platform, in MCF-7 cells cultured in DMEM + 10% fetal bovine serum, Harrill Lab (AID 2283975; active = hit-call score of the fitted dose curve at least 0.9, where 1 is the maximum; inactive = score below 0.9)
Procedure, shortened: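 Pilot study: propidium iodide dye exclusion, imaged by high content microscopy, after 24 h compound exposure (eight concentrations) in MCF-7 cultured in DMEM + 10% fetal bovine serum; DMSO served as negative control and baseline.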

| SMILES | outcome | AC50 |
| --- | --- | --- |
| CON=C(C(=O)OC)c1ccccc1CON=C(C)c1cccc(C(F)(F)F)c1 | inactive | – |
| CCNc1nc(Cl)nc(NC(C)(C)C#N)n1 | inactive | – |
| C=C(C)[C@H]1Cc2c(ccc3c2O[C@@H]2COc4cc(OC)c(OC)cc4[C@@H]2C3=O)O1 | – | 31.1 nM (active) |
| CC(C1CC1)C(O)(Cn1cncn1)c1ccc(Cl)cc1 (centres undefined) | inactive | – |
